Inconclusive results are not listed. Calls of active or inactive are those of the source. Calls follow the shape of the dose curve; as a rule, active = well fitted inhibition curve with a large enough effect; inconclusive = small, poorly fitted or top-dose-only effect; inactive = no such curve, though single readings can be large or run the other way.
Assay: InCell qHTS Assay for Inhibitors of the mTORC1 Signaling Pathway in MEF (Tsc2-/-, p53-/-) Cells: Hit Validation;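 also: phospho-S6 Ser235/236 signal normalized to propidium iodide cell count per well; nearly all actives have a fitted effect of over 75% in size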
Conditions: phospho-rpS6 immunofluorescence, 24 h; activity change, negative = inhibition: at 38.3 µM (top of the series)
With `CCOc1ccc(S(=O)(=O)N(C(=O)c2ccncc2)c2ccc3oc(C)c(C(=O)OC)c3c2)cc1` the activity change, negative = inhibition was -100%.
Work on `COc1ccc(CNC(=O)C2CCN(c3nc4ccc(C)cc4[nH]3)CC2)cc1` yielded an activity change, negative = inhibition of -100%.
Work on `Cc1cccc(N(CC(=O)NCCSc2ccc(Cl)cc2)S(=O)(=O)c2ccccc2)c1C` yielded an activity change, negative = inhibition of -100%.
Molecule `O=C(CSc1cn(CC(=O)N2CCCC2)c2ccccc12)Nc1ccc(Cl)cc1` has an activity change, negative = inhibition of -100%.
For `CN(C)c1ccc(Nc2nc3ccccc3n3nnnc23)cc1`, the activity change, negative = inhibition was -0.0295%.
With `Cc1ccc(CN2C(=O)C(=O)c3cc(Br)cc(C)c32)cc1` the Potency was 18.5 µM (active).
`Cc1cc(Cl)ccc1NC(=O)CN1C(=O)C(=O)c2ccccc21` showed an activity change, negative = inhibition of -16%.
In the case of `CC(=O)Nc1ccc(NC(=O)c2nc(S(=O)(=O)Cc3ccc(F)cc3)ncc2Cl)cc1`, the Potency is reported as 3.29 µM (active).
Molecule `CCCCOc1cccc(C(=O)N(Cc2cccs2)c2ccc(OC)cc2)c1` has an activity change, negative = inhibition of -3.36%.
Work on `CCN(CC)c1ccc(NC(=O)CCS(=O)(=O)c2cccc3nsnc23)c(C)c1` yielded an activity change, negative = inhibition of -100%.
`COC(=O)c1cccc(-n2c(CCC(=O)O)ccc2-c2ccc(OC)cc2)c1` gave an activity change, negative = inhibition of -100%.
`O=C(CCn1cnc2onc(-c3ccc(F)cc3)c2c1=O)Nc1ccc(F)c(Cl)c1` showed an activity change, negative = inhibition of -100%.
`COc1ccc(OC)c(Nc2c3c(nc4ccccc24)CCC3)c1` gave an activity change, negative = inhibition of -25.7%.
In the case of `CCS(=O)(=O)c1oc(-c2ccc(F)cc2)nc1S(=O)(=O)c1ccc(Br)cc1`, the Potency is reported as 3.69 µM (active).
Work on `Cc1cccc(-n2cnc3cc(C(=O)NC4CCCCCC4)ccc32)c1` yielded an activity change, negative = inhibition of -100%.
Molecule `COc1ccccc1C(=O)Nc1ccc2nc(N3CCC(C)CC3)cc(C)c2c1` has an activity change, negative = inhibition of -100%.

— PubChem BioAssay AID651791 (National Center for Advancing Translational Sciences (NCATS), 2012)
Potency is read from the fitted curve at half-maximal effect.
